Compounds without any hit were thinned out: in the full panel of roughly 83,000, 20% have a hit.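 Interpretation: 100, growth as untreated; towards 0, rising growth inhibition; 0, no net growth; 0 to -100, cell death. Compounds scoring below 10 were considered active.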 A number with no mark means an inactive call. Active and inactive are the calls of the source.
The compounds below were run on HL-60(TB) leukemia (assay: NCI-60 one-dose screen, 48 h (100 = growth as untreated, 0 = no growth, -100 = all killed)). Conditions: 10 µM unless noted.

| SMILES | growth |
| --- | --- |
| N=c1ccc2nc3ccc(N)cc3sc-2c1 | 0.816% (active) |
| O=C(Cc1ccc(/C=C/C(=O)c2nccs2)cc1)Nc1ccccc1 | 75% |
| COc1ccc2c(O)c(/C=C3\N=Nc4ccccc43)oc2c1C[C@H]1CCNC[C@H]1F | 14.4% |
| NS(=O)(=O)c1ccc(N=Nc2ccc(-c3nn4cc(-c5ccccc5)nc4s3)cc2)cc1 | 91.5% |
| COc1cnc2c(c1)C(=O)c1c-2n(CCCNC2=NCCS2)c(=O)c2cc(F)ccc12 | -45.5% (active) |
| Nc1ccc(C(=O)c2ccc(N)c(Br)c2)cc1Br | -16.5% (active) |
| Cc1sc2nc(NCCN)[nH]c(=O)c2c1C | 115% |
| O=S(=O)(NCCNc1nccc(-c2c(-c3cccc(O)c3)nc3occn23)n1)c1ccc(Br)cc1 | 18% |
| O=C(/C(=C/c1ccc([N+](=O)[O-])cc1)SCc1ccc(F)cc1)c1ccc(F)cc1 | 68.8% |
| OC(CCC(O)(c1ccccc1)c1ccccc1)(c1ccccc1)c1ccccc1 | -21.7% (active) |
| COC(=O)C1=NNC(=S)N(c2cc(C)[nH]n2)C(=O)C1 | 100% |
| ClC(Cl)c1nc(-c2ccccc2)n2nc(-c3ccccc3)cc2n1 | -7.03% (active) |
| O=C(CCCCC[P+](c1ccccc1)(c1ccccc1)c1ccccc1)NC(COC(=O)C(Cl)Cl)(COC(=O)C(Cl)Cl)COC(=O)C(Cl)Cl | 95.5% |
| CCN(CC)CCSc1ncnc2c1cnn2-c1ccc(S(N)(=O)=O)cc1 | 72.4% |
| Cc1noc(C)c1-c1ccc2nc(NC(=O)[C@H]3CCN(C#N)C3)cn2c1 | 95.9% |
| CNC(=O)c1cc(Oc2cccc3nc(NC(=O)Nc4ccc(F)cc4F)ccc23)ccn1 | 81.8% |
| Nc1c(C(=O)c2ccccc2)sc2nc(-c3cccs3)cc(-c3cccs3)c12 | 22% |
| CCCCCCCCCCCCC[C@H](O)C[C@H](O)[C@H](C)N | 54.8% [1.25 µM] |
| Cc1ccc(/C=C/c2c(C(=O)/C=C/c3ccccc3)c(C)nc3ccccc23)cc1 | 14.8% |

| SMILES | growth |
| --- | --- |
| c1ccc2cc(C[n+]3ccn(CCCCCCCCCCn4cc[n+](Cc5ccc6ccccc6c5)c4)c3)ccc2c1 | -67.8% (active) |
| Cc1csc(NC(c2ccc(Br)cc2)c2c(C)nc3ccccn23)n1 (configuration not stated) | 102% |
| CN1CCN(c2ccc(Nc3ncc4[nH]c(=O)n(Cc5ccccc5N)c4n3)cc2)CC1 | 97.2% |
| CC1O[C@@H]2C[C@@](O)([C@H]1O)n1c3ccccc3c3c4c(c5c6ccccc6n2c5c31)C(=O)NC4=O (some centres not stated) | 66.6% |
| COc1ccc(-c2cc(-c3nnc(SCC(=O)Nc4ccc(C(C)=O)cc4)n3-c3ccccc3)c3ccccc3n2)cc1OC | 100% |
| O=C(O)c1ccc(-c2nn(-c3ccc(C(=O)O)cc3)cc2CNc2ccc(Br)cc2)cc1 | 107% |
| COc1ccc(-c2nc(-c3ccccc3)c(-c3ccccc3)[nH]2)cc1OC1CCCC1 | 83.1% |
| COc1ccc(C(=O)C(Br)C(Br)C(=O)O)cc1 (configuration not stated) | 103% |
| CS(=O)(=O)c1ccc(C(=O)N/N=C/c2ccccc2Cl)cc1 | 52.3% |
| C/C(=N\NC(=S)N1CCCC1)c1ccccn1 | -13.4% (active) |
| Nc1c(C(=O)Nc2ccncc2)sc2nc3c(cc12)CCCCCCCC3 | -54.9% (active) |
| COC[C@H](C)n1c(C2CCOCC2)nc2cnc3cc(-c4c(C)noc4C)c(OC)cc3c21 | 31.5% |
| COC(=O)c1cc(N=C2NC(=O)/C(=C/C=C/c3ccccc3)S2)ccc1O | -0.749% (active) |
| O=C1/C(=C\c2cn(C(=O)c3ccc(Cl)cc3)c3ccccc23)c2ccccc2N1C(=O)c1ccc(Cl)cc1 | 54.2% |
| Nc1cc(-c2ccc(Cl)cc2)nn1-c1nnc(/C=C/c2ccco2)c(=O)[nH]1 | 52.2% |
| NCCCNc1nc2ccccc2c2c(=O)c3cc(F)cc(Cl)c3sc12 | 75.5% |
| N#CC1CCc2c(c(-c3ccc4nc(N)sc4c3)nc3ccc4[nH]ncc4c23)C1 (configuration not stated) | 34.9% |
| COC1C(O)CC(OC2CC(OC3CC(O[C@@H]4C(=O)c5c(cc6cc(OC7CC(OC8CC(O)C(O)C(C)O8)C(O)C(C)O7)c(C)c(O)c6c5O)CC4[C@H](OC)[C@@H](O)C(C)=O)OC(C)C3O)OC(C)C2O)OC1C (some centres not stated) | 14.3% |
